# The campaign covered roughly 1,200 compounds. About 290 (24%) were called active. Not shown: some 9% with an inconclusive outcome. No rule for the calls is given here. These entries were drawn from the full list. Measured potencies and affinities stand elsewhere.
# Test: LCL viability reduction – cell-based, plate reader, cherry-picks, set 2, cytotoxicity control, dose response (AID 504882)
# Conditions: EBV lymphoblastoid cells (LCL) viability; series mostly up to 19.5 µM
row,Compound,outcome
1,Oc1[nH]c2ccccc2c1N=Nc1c(F)c(F)c(Cl)c(F)c1F,inactive
2,CCn1nnc2cc(C(=O)NCCc3ccccc3F)ccc21,inactive
3,O=C(Nc1cccc(C(=O)O)c1)Nc1ccccc1Cl,inactive
4,CCc1ccc(/C=N/NC(=O)c2ccccn2)cc1,inactive
5,Cc1ccc(C(=O)Nc2nnc(SCC(=O)N3CCCc4ccccc43)s2)cc1,inactive
6,CCC(Oc1ccccc1)C(=O)NC1CCSC1=O (stereo not given),inactive
7,O=C(O)/C=C/c1ccc2ccccc2n1,inactive
8,CN(C)CCN(Cc1ccc(Cl)cc1)c1ccccn1,inactive
9,Cc1ccc(C(=O)Nc2cccc(C(=O)O)c2)cc1S(=O)(=O)N1CCCCC1,inactive
10,CCCCN(c1ccccc1)c1ncnc(N)c1[N+](=O)[O-],inactive
11,O=C(N/N=C/c1cccc(O)c1)c1ccc2c(c1)OCCO2,inactive
12,O=C(NN1C(=O)C2C3C=CC(C4CC34)C2C1=O)c1cccc(Cl)c1 (stereo not given),inactive
13,CC(C)(C)n1nc(-c2ccc(F)cc2)c2c(N)ncnc21,inactive
14,COc1cc(OC)cc(-c2cc3nc(C)c(CCC(=O)O)c(C)n3n2)c1,inactive
15,CN(C)CC(C)(C)CNS(=O)(=O)c1ccc(OC(F)(F)F)cc1,inactive
16,COc1cccc(C2=CC(=O)C[C@H](c3ccc4c(c3)OCO4)C2)c1,inactive
17,CCCCCCNC(=O)O[C@]12C[C@@H](C(=O)OC)[C@@H](C(=O)OC)C[C@@]1(O)CN(S(=O)(=O)c1ccc(C)cc1)C2,inactive
18,COC(=O)CN(c1ccccc1F)S(=O)(=O)c1ccc(C)cc1,inactive
19,CN(CCNC(=O)C1CCN(S(=O)(=O)N2CCOCC2)CC1)CCc1ccccc1,inactive
20,O=c1c2cnn(-c3ccccc3)c2nc(-c2cccs2)n1-c1ccc(Cl)cc1,inactive
21,NNC(=O)c1cccc(COc2ccc3c(c2)CCC3)c1,inactive
22,S=c1[nH]nc(C2CCCCC2)n1/N=C/c1ccncc1,inactive
23,N#CC1=C(N)C(C#N)(C#N)C(c2cccnc2)C2CC(c3ccccc3)CC=C12 (stereo not given),inactive
24,COc1cc(CC(=O)N(c2ccccc2)c2nc(C)cs2)cc(OC)c1OC,inactive
25,O=C(CN1C(=O)c2ccccc2S1(=O)=O)Nc1ncc(Cl)cc1Cl,inactive
26,Cc1ccc(-n2c(=O)c3c(c4cc(C)ccc4n3C)n(CC(=O)NCC3CCCO3)c2=O)cc1 (stereo not given),inactive
27,COc1ccc(C)cc1S(=O)(=O)N(CC(=O)Nc1cc([N+](=O)[O-])ccc1C)c1ccc(C)c(C)c1,inactive

row,Compound,outcome
1,O=C(c1sc2cc([N+](=O)[O-])ccc2c1Cl)N1CCOCC1,inactive
2,Cc1cc(=O)[nH]c(N/N=C/c2ccc(C)o2)n1,inactive
3,Cc1cc(N=Cc2c(O)ccc3cc(Br)ccc23)no1,inactive
4,CC(=O)Nc1cccc(-c2cnc(N)c(C(=O)c3cccnc3)n2)c1,inactive
5,O=C(O)c1cc(=O)c2c(OCC(O)COc3cccc4oc(C(=O)O)cc(=O)c34)cccc2o1,inactive
6,Cn1cc(SCC(=O)NCC2CCCO2)c2ccccc21 (stereo not given),inactive
7,Cc1ccc(-n2c(C)c([N+](=O)[O-])c3ccc(O)c(CN(C)C)c32)cc1,inactive
8,NC1=NC(=O)NC1(c1ccccc1)c1ccccc1,inactive
9,Cn1nc(-c2ccc(N3CCOCC3)c(NS(=O)(=O)c3ccccc3)c2)c2ccccc2c1=O,inactive
10,COc1ccccc1N1CCN(C(=O)CCC(=O)N2CCN(c3ccc(F)cc3)CC2)CC1,inactive
11,COc1ccc(/C=C/C(=O)OCC(=O)NCc2ccco2)cc1OC,inactive
12,CCOc1ccc(C(=O)NC(=S)N(Cc2ccccc2)Cc2ccccc2)cc1,inactive
13,COc1ccc2cc(-c3cc(C(=O)OCC(=O)NC4CCS(=O)(=O)C4)c4ccccc4n3)ccc2c1 (stereo not given),inactive
14,O=C(CCCOc1ccccc1)N1CCN(c2ccccc2)CC1,inactive
15,CCn1c(CCNC(=O)c2ccc(OC)cc2)nnc1SCc1ccc(Cl)cc1Cl,inactive
16,CC1S/C(=C(\C#N)C(=O)NCc2ccco2)N(Cc2ccco2)C1=O (stereo not given),inactive
17,Cc1onc(-c2c(Cl)cccc2Cl)c1C(=O)N[C@@H]1C(=O)N2[C@@H]1SC(C)(C)[C@@H]2C(=O)O,inactive
18,Cc1cc(C)nc(SCC(=O)OCN2C(=O)c3ccccc3C2=O)n1,inactive
19,Nc1ccccc1SC1CC(=O)N(c2ccccc2Cl)C1=O (stereo not given),inactive
20,Cc1ccccc1C(=O)N1CCN(c2ccc(NC(=O)c3ccco3)cc2Cl)CC1,inactive
21,CCOc1ccccc1NC(=O)Cn1c(=O)sc2ccccc21,inactive
22,COc1ccc(C(Nc2ccccn2)c2oc(CO)cc(=O)c2O)cc1 (stereo not given),inactive
23,CC(=O)c1ccc(NC(=O)c2noc3c2CCC3)cc1,inactive
24,O=c1nc(N/N=C/C=C/c2ccccc2)cn[nH]1,inactive
25,Cc1ccc(S(=O)(=O)NC(CC(C)C)C(=O)NCC(c2ccco2)N2CCCCC2)cc1 (stereo not given),inactive
26,COc1ccc(S(=O)(=O)NC(CC(=O)NCc2ccco2)C(C)C)cc1 (stereo not given),inactive
27,Cc1nnc(SCC(=O)N2CCC(c3noc4ccc(F)cc34)CC2)s1,inactive

row,Compound,outcome
1,CCC(=O)NC(=S)Nc1ccccc1C(F)(F)F,inactive
2,COc1ccc(NC(=O)C[C@H]2C(=O)N(CCc3ccccc3)C[C@@H]2c2ccc(OC)cc2)cc1,inactive
3,CC(C)c1cc(NC(=O)c2ccccc2)cc(C(C)C)c1O,inactive
4,O=C1OCC2=C1C(c1ccc3c(c1)OCO3)c1cc3c(cc1O2)OCO3 (stereo not given),inactive
5,CCCCCC(=O)NC(=S)Nc1ccc(Br)cc1C,inactive
6,Cc1cc(C(=O)CN2C(=O)c3ccccc3C2=O)c(C)n1Cc1cccs1,inactive
7,COc1ccc(C(=O)N(CN2CCCC2=O)c2cc(C)on2)cc1OC,inactive
8,Cn1c(=O)[nH]c(=O)c2c1nc(CN1CCOCC1)n2CCCc1ccccc1,inactive
9,Cc1c(NC(=O)c2cc(-c3cccs3)nc3ccccc23)c(=O)n(-c2ccccc2)n1C,inactive
10,CN(C1CCCCC1)S(=O)(=O)c1ccc(C(=O)N2CCN(c3nc4ccccc4s3)CC2)cc1,inactive
11,O=C(CN1C(=O)CCOc2ccccc21)Nc1ccc(Cl)c(S(=O)(=O)N2CCOCC2)c1,inactive
12,Cc1cccc(CNc2ncnc3ccc(-c4ccoc4)cc23)c1,inactive
13,COc1cc(-c2nc(C(=O)NCC3CCCO3)cc3c2[nH]c2ccccc23)cc(OC)c1OC (stereo not given),inactive
14,CC(C)CC1C(=O)N(Cc2cn(CC3CCCCC3)nn2)CCS(=O)(=O)N1Cc1ccc(-c2ccc(F)nc2)cc1 (stereo not given),inactive
15,CCOC(=O)OC(C)OC(=O)[C@@H]1N2C(=O)[C@@H](NC(=O)[C@H](N)c3ccccc3)[C@H]2SC1(C)C (stereo not given in full),inactive
16,CCCc1cc(=O)[nH]c(SCC(=O)NC2CCCCC2)n1,inactive
17,Cc1ccc(C)c(N2CCN(S(=O)(=O)c3ccc4c(c3)CCN4C(=O)CCC(=O)O)CC2)c1,inactive
18,Cc1ccnc(SCCn2c(N3CCN(c4ccccc4)CC3)nc3c2c(=O)[nH]c(=O)n3C)n1,inactive
19,O=C(CCC(=O)NNC(=O)Nc1cccc(Cl)c1)NCc1ccccc1,inactive
20,Cc1ccccc1C(=O)NC(=S)Nc1ccc(N2CCN(C(=O)c3ccccc3)CC2)cc1,inactive
21,COCCNC(=O)NC12CC3(C)CC(C)(CC(C)(C3)C1)C2,inactive
22,COCCn1c(SCc2ccc(C(=O)OC)o2)nnc1-c1c[nH]c2ccccc12,inactive
23,CCOc1ccc(OCc2cccc(C(=O)N3CCCC3)c2)cc1,inactive
24,COc1ccc(C(=O)Nc2cccc(C(=O)N/N=C/c3ccc(OC)cc3OC)c2)cc1,inactive
25,O=S(=O)(N/N=C/c1ccccc1F)c1ccccc1,inactive
26,CSc1nc2cc3c(cc2n1C(=O)c1ccc(C)cc1)OCCO3,inactive
27,Nc1cc2ccncc2c2ccccc12,inactive

row,Compound,outcome
1,CC(C)NCC(O)COc1cccc2ccccc12 (stereo not given),inactive
2,COc1ccc(-n2c(C)c([N+](=O)[O-])c3ccc(O)c(CN(C)C)c32)cc1,inactive
3,Cc1ccc(C(=O)NCC(=O)N(C)Cc2cccc(F)c2)s1,inactive
4,COc1ccc(-n2c(C)c(C(C)=O)c3cc(O)ccc32)cc1,inactive
5,CC(CNC1CCCCC1)OC(=O)c1ccccc1 (stereo not given),inactive
6,CC(C)c1ccc(OCc2cccc(C(=O)N/N=C/c3cccnc3)c2)cc1,inactive
7,CC(C)(C)c1ccc(-c2noc(CCC(N)=O)n2)cc1,inactive
8,COCCn1c(SCC(=O)NCc2ccco2)nnc1-c1c[nH]c2ccccc12,inactive
9,CCOC(=O)C1=C(C)NC(C)=C(C(=O)OCC)C1C(=O)OCC(=O)N(C)C1CCS(=O)(=O)C1 (stereo not given),inactive
10,COc1ccc(-c2csc3ncnc(NCCCO)c23)cc1,inactive
11,COc1cc(C2NC(=O)NC(C)=C2C(=O)OC2CCCC(C)C2)cc(Br)c1O (stereo not given),inactive
12,COc1cccc(CC(=O)NNC(=O)c2ccc3c(c2)OCO3)c1,inactive
13,CCCN(CC)c1ncnc2[nH]ncc12,inactive
14,Cc1cc(N2CCOCC2)c2c(N)c(Br)cc(C)c2n1,inactive
15,CCOc1ccccc1C(=O)NC1CC2CCCC(C1)N2Cc1nnnn1Cc1ccco1 (stereo not given),inactive
16,Nc1ncnc(N2CCc3ccccc32)c1[N+](=O)[O-],inactive
17,CC(=O)Nc1ccc(C=NNc2nnc(NN=Cc3ccc(NC(C)=O)cc3)c3ccccc23)cc1,inactive
18,CCn1c2ccccc2c2cc(NC(=O)c3ccccc3-c3ccccc3C(=O)O)ccc21,inactive
19,CCn1c(NC(=O)c2ccc(C)cc2)c2ccccc2nc1=O,inactive
20,CCCN(CCC)c1ncnc2nc[nH]c12,inactive
21,COc1ccc(CC(C)NCC(O)c2ccc(O)c(NC=O)c2)cc1 (stereo not given),inactive
22,O=C(c1cccs1)N1CC=C(c2ccccc2)CC1,inactive
23,CCN1C(=O)[C@@H]2[C@@H](c3ccc(-c4ccc(Cl)c(Cl)c4)cc3)N3CCC[C@@]3(C(=O)OC)[C@@H]2C1=O,inactive
24,CCOC(=O)N1CCN(C(=O)C2CCC(=O)N(Cc3ccccc3OC)C2)CC1 (stereo not given),inactive

# Reference: PubChem BioAssay AID504882 (Broad Institute, 2011)
